This passage reports outcome and AC50 results from PubChem BioAssay (EPA / NIEHS).

Calls of active or inactive are those of the source. The calls were made as follows: active = hit-call score of the fitted dose curve at least 0.9, where 1 is the maximum; inactive = score below 0.9.

Read-out in this test: Glutamate-cysteine ligase catalytic (GCLC), GCLC (gene 2729)
The test can be described thus: LTEA_HepaRG_GCLC: Life Technologies and Expression Analysis (LTEA) Assay for Glutamate-cysteine ligase catalytic (GCLC) using HepaRG (AID 2283498). The conditions noted are these: mRNA level, 48 h; actives raise or lower the signal. In a few lines: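 HepaRG, 48 h exposure, 8-pt half-log series from 100 uM, 0.5% DMSO vehicle; TaqMan qRT-PCR for GCLC mRNA, housekeeping-normalized; bidirectional curve fit vs DMSO baseline.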
As to `Cc1nn(C)c(Oc2ccccc2)c1C=NOCc1ccc(C(=O)OC(C)(C)C)cc1`, the compound was classed as inactive.

On to `CCCCOCCOCCOCc1cc2c(cc1CCC)OCO2`, for which the call was inactive. Still for that read-out and setting: the entry for `S=C(S)NCCNC(=S)S.[Mn+2].[S-]C([S-])=NCCN=C([S-])[S-].[Zn+2]` is “inactive”; for `CCOC(=O)C(C)Oc1ccc(Oc2nc3ccc(Cl)cc3o2)cc1` (stereo unspecified) it is “inactive”. Still for that read-out and setting: under `CCOC(=O)COc1cc(-n2ncc(C(F)(F)F)c(C)c2=O)c(F)cc1Cl` stands “inactive”. For the compound `CSC(=O)c1cccc2nnsc12`, the compound was called inactive. As to `O=C(O)c1ccccc1`, the outcome was inactive. For the compound `CCCCOC(=O)[C@@H](C)Oc1ccc(Oc2ccc(C(F)(F)F)cn2)cc1`, the call was inactive. As to `CCCOC(=O)c1ccc(C(=O)OCCC)nc1`, the result was inactive. For `CC(=O)S[C@@H]1CC2=CC(=O)CC[C@]2(C)[C@H]2CC[C@@]3(C)[C@@H](CC[C@@]34CCC(=O)O4)[C@H]12`, the AC50 (commonly the midpoint of the concentration-response curve, whichever way the signal moves) is 50 µM (active). `CC(C)CCCCCCc1ccc(O)cc1`: the compound was classed as inactive. As for `CCC(C)OC(=O)N1CCCCC1CCO` (stereo unspecified), the result was inactive.

Regarding `OB(O)O`, the outcome was inactive. Take `C[C@]12C[C@H](O)[C@H]3[C@@H](CCC4=CC(=O)CC[C@@]43C)[C@@H]1CC[C@@H]2C(=O)CO`: the compound was classed as inactive. `CC(C)(C)[C@@H](O)[C@@H](Cc1ccc(Cl)cc1)n1cncn1`: the compound was called inactive.

Regarding `CCCCCOC(=O)COc1cc(N2C(=O)C3=C(CCCC3)C2=O)c(F)cc1Cl`, the compound was classed as inactive.

With `CC(C)(c1ccc(O)cc1)c1ccc(O)cc1`, the compound was called inactive. As for `C=CCOC(Cn1ccnc1)c1ccc(Cl)cc1Cl` (stereo unspecified), the AC50 is 88.7 µM (active). Regarding `c1ccc(Nc2ccccc2)cc1`, the outcome was inactive.

Consider `O=C(Nc1ccc([N+](=O)[O-])cc1Cl)c1cc(Cl)ccc1O`, for which the concentration at half-maximal activity (AC50) was 4.26 µM (active). `CCN(Cc1c(F)cccc1Cl)c1c([N+](=O)[O-])cc(C(F)(F)F)cc1[N+](=O)[O-]`: the AC50 is 50 µM (active).

On to `C[C@]12CC[C@@H]3c4ccc(O)cc4C[C@@H](CCCCCCCCCS(=O)CCCC(F)(F)C(F)(F)F)[C@H]3[C@@H]1CC[C@@H]2O` (stereo partly specified), for which the AC50 was 19.9 µM (active).

In the case of `C#CCOC(=O)[C@@H](C)Oc1ccc(Oc2ncc(Cl)cc2F)cc1`, the call was inactive. Take `S=C([S-])NCCNC(=S)[S-].[Mn+2]`: the compound was classed as inactive.

As to `CN(C)C(=O)Nc1ccc(Cl)c(Cl)c1`, the AC50 is 35.8 µM (active). Take `CCN(CC)C(=O)c1cccc(C)c1`: the compound was classed as inactive.
